A selection: hits, their analogues and other compounds. The true share with any hit is near 3.1%.
EP2 mod – EP2 receptor modulators, cAMP readout, primary screen, cell-based, HTRF cAMP, PGE2 stimulation; EP2-expressing cells, cAMP HTRF FRET, PGE2 co-stimulation; Prostaglandin E2 receptor EP2 subtype (Homo sapiens), P43116; 260,000 tested, 0.83% active; induction, % at 25 µM;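 active = compounds whose cAMP rise, as percent of the full-agonist control response, exceeds 60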;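 also: rat C6 glioma line stably carrying human EP2 under a CMV promoter; the protocol text gives 20 µM as final concentration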
Cl transport mod – KCC2 cotransporter modulators, thallium flux, primary screen, cell-based, HEK293 KCC2, FluoZin-2 fluorescence, MLSMR | Solute carrier family 12 member 5 (Homo sapiens), Q9H2X9 | KCC2 cells, thallium flux FluoZin-2 fluorescence | B-score of Tl+ flux slope (higher = more flux/activation; lower = inhibition) at 10 µM | 190,000 tested, 2.2% active | AID 1456, 2008;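 active = thallium flux slope and its plate-corrected score both differing from the plate sample mean at a set confidence after two filtering rounds, in either direction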;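 also: slope of fluorescence scaled to starting intensity during 10 to 20 s after thallium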
Target sequence (Q9H2X9 whole entry, looked up): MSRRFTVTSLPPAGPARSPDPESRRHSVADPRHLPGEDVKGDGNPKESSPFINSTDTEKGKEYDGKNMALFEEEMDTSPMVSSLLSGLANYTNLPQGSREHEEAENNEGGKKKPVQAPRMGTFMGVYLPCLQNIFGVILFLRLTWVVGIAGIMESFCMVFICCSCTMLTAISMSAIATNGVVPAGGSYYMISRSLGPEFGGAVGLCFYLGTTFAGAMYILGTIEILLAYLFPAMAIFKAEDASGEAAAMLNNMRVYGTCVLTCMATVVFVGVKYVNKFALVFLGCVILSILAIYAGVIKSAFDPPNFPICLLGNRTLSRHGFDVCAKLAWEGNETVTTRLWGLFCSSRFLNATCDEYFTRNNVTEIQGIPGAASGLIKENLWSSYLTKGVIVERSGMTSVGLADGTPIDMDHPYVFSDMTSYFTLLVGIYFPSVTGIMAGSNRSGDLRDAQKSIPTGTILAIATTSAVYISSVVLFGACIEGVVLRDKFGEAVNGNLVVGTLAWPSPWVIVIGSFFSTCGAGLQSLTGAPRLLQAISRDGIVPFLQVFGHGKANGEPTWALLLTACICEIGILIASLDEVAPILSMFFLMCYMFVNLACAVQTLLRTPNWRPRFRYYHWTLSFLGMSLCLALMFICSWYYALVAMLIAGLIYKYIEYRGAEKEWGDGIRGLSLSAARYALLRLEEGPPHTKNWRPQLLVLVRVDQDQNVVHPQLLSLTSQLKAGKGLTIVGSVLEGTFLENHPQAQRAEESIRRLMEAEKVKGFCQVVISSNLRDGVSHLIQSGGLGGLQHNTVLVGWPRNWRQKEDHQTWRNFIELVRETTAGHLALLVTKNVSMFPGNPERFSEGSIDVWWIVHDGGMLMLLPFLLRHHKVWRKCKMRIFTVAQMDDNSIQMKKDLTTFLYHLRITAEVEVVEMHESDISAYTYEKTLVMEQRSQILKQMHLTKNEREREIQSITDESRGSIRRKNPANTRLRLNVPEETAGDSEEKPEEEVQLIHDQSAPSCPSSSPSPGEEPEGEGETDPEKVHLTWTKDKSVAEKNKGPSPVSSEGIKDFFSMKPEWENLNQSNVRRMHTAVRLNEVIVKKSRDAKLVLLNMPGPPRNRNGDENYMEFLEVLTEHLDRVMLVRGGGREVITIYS
PGE2 EP2 inh – human EP2 receptor antagonists, primary screen, TR-FRET cAMP, C6 glioma cells. Prostaglandin E2 receptor EP2 subtype (Homo sapiens), P43116. C6 glioma cells expressing human EP2; cells stimulated with saturating PGE2. inhibition, % at 25 µM. 260,000 tested, 0.52% active;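 active = percent inhibition above 40 after rounding to a whole number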;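 also: rat C6 glioma host cells with rolipram phosphodiesterase inhibitor present; the protocol text gives 20 µM as final concentration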
S1P3 antagonist – S1P3 receptor antagonists, primary screen, cell-based. CHO S1P3 NFAT-BLA reporter, FRET fluorescence, antagonist mode. inhibition, % at 4.98 µM. 170,000 tested, 0.27% active. AID 485, 2006. Sphingosine 1-phosphate receptor 3 (Homo sapiens), Q99500;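 active = inhibition above the plate cutoff, the mean inhibition of test wells on that plate plus 3 SD, cut at about 28% in these data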;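 also: cells challenged with S1P at its EC80 of 0.8 µM; blue over green emission ratio from cleaved BLA substrate after 4 h stimulation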
EP2 confirm – cAMP induction in EP2, EP4, beta2-AR and parental cells, confirmation, counter-screen for EP2 modulator project, cell-based, five parallel assays, C6 glioma, HEK293. shares compounds with EP2 mod. cAMP HTRF induction; plus low (about EC15) PGE2 agonist. calls only at 20 µM (by protocol). 1,300 tested, 47% active. AID 1080, 2008;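 active = cAMP induction above 50% in the main assay while under 30% in all four parallel counter assays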;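 also: rat C6 glioma cells stably expressing human EP2 receptor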
Hits are given with their value; i = inactive; nt = no result given; + = active, no number.

SMILES	EP2 mod	Cl transport mod	PGE2 EP2 inh	S1P3 antagonist	EP2 confirm
C=CCNC(=S)NNc1nc(Nc2ccccc2)nc(N2CCCCC2)n1	74	i	i	i	i
COc1ccc2c(-c3ccccc3)cc(N3CCOCC3)nc2c1	77.3	i	i	i	+
Cc1ccc(S(=O)(=O)n2c3ccc(Cl)cc3c3nc(C)sc32)cc1	89.9	i	i	i	+
Cc1nc2ccc(-c3nc4ccc(N)cc4[nH]3)cc2[nH]1	i	i	i	i	nt
COc1ccc(NCc2nnc(SCC(=O)Nc3ccc(C)c(C)c3)n2C)cc1	i	nt	i	nt	nt
Cc1cccc(C(=O)NNC(=O)c2cccc(C)c2)c1	i	i	i	i	nt
c1ccc(C2Nc3ccccc3Oc3ccccc32)cc1 (configuration not stated)	81	i	i	nt	i
C[C@H](CN(C)C)C(=O)c1ccccc1C(=O)O	i	nt	i	nt	i
COc1ccc(-c2cc(C(F)(F)F)nc(NCc3ccco3)n2)cc1OC	66.7	nt	i	nt	+
COc1cc(Cn2c(-c3ccc(O)c(OC)c3)nc3ccccc32)ccc1O	i	i	i	i	nt
O=C(O)c1cc2n(n1)C(C(F)(F)F)CC(c1ccccc1)N2 (configuration not stated)	i	nt	i	nt	nt
Cc1ccc(Oc2nc(-c3ccccc3)ncc2S(C)(=O)=O)cc1	75	i	i	nt	i
COc1c(O)cc2oc3cc(O)c(CC=C(C)C)c(O)c3c(=O)c2c1CC=C(C)C	i	nt	i	nt	i
Cc1ccccc1Nc1c(-c2ccccn2)nc2ccccn12	66	i	i	i	i
CCOc1ccccc1Cn1c(=O)oc2ccc(C)cc21	76.7	i	i	i	+
O=C(c1ccc(Cl)cc1)c1oc2ccccc2c1CS(=O)c1ccc(Cl)cc1 (configuration not stated)	73	i	i	nt	+
COCCCn1c(SCC(=O)Nc2cccc(F)c2)nnc1-c1ccco1	i	nt	i	nt	nt
Nc1c(C(=O)O)sc2nc(-c3ccccc3)c3c(c12)CCCC3	i	i	i	i	nt
O=C(O)COc1ccc2occ(C(=O)c3ccccc3)c2c1	66	nt	i	i	+
CCn1c(=NC(=O)c2ccc(S(=O)(=O)N(C)C)cc2)sc2cccc(OC)c21	75.8	i	i	i	i
Cc1ccc2c(c1)cc(C)c1nn(CC(=O)NC3CC3)c(=O)n12	i	nt	i	nt	nt
CCOC(=O)c1c(NC(=O)COC(=O)Cn2c(C)nc3ccccc32)sc2c1CCCC2	i	i	i	i	+
Cc1ccc2[nH]c(=O)c(CC3CC(c4ccccc4)=NN3C(=O)CCC(=O)O)cc2c1 (configuration not stated)	i	nt	i	nt	nt
CN=C(Nc1cc(C)nn1CCC#N)c1ccccc1	i	i	i	i	nt
O=c1c(C=NCc2ccccc2)c(NCc2ccccc2)nc2ccccn12	79.9	i	i	i	+
SMILES	EP2 mod	Cl transport mod	PGE2 EP2 inh	S1P3 antagonist	EP2 confirm
CCNC(=O)Nn1c(-c2ccccc2)nc2ccccc2c1=O	i	nt	i	nt	nt
COCCOC(=O)c1c(C)oc2ccc(OCc3ccccc3)cc12	65	i	i	i	i
CCC1Oc2ccccc2N(Cc2ccccc2C)C1=O (configuration not stated)	74	i	i	nt	+
CCCC1=C(C(=O)OCC)C(c2cccs2)C(C#N)=C(N)O1 (configuration not stated)	63	i	i	nt	i
COc1cc(C(=O)NC(C)(C)CN2CCN(C)CC2)c2ccccc2n1	i	nt	i	nt	nt
C[C@]12CCC(=O)C=C1CC[C@@H]1[C@@H]2C(=O)C[C@@]2(C)[C@H]1CC[C@]2(O)C(=O)CO	i	i	i	i	nt
COc1ccc(NC(=O)CSC2=NCCS2)c(OC)c1	i	nt	i	nt	nt
CC(Cc1ccc(O)c(O)c1)C(C)Cc1ccc(O)c(O)c1 (configuration not stated)	nt	nt	i	nt	nt
CCN(CC)CCN(Cc1cc2ccc(C)cc2[nH]c1=O)C(=S)NCC1CCCO1 (configuration not stated)	i	nt	i	nt	nt
COCCNC(=S)N(Cc1ccc(F)cc1)Cc1cc2cc(C)ccc2[nH]c1=O	i	nt	i	nt	nt
O=c1nc(-c2ccccc2)cc(-c2ccccc2)[nH]1	65.3	i	i	i	i
COC(=O)c1c(NC(=O)Cc2cccs2)sc(C(=O)Nc2ccc(C)cc2)c1C	i	nt	i	nt	nt
COc1cc(CN2CCC(C(=O)N3CCN(c4ccccc4F)CC3)CC2)cc(OC)c1OC	79	i	i	i	i
CCOC(=O)CSc1nc2cc3c(cc2cc1C)OCO3	i	i	i	i	nt
CCn1c(COc2ccccc2)nnc1SC	i	nt	i	nt	nt
COc1ccc(-c2c(C#N)sc(C(N)=O)c2-c2ccc(OC)cc2)cc1	i	i	i	i	nt
NC(=O)c1sc2nc(N3CCCCC3)c3c(c2c1N)CCCC3	76	i	i	i	+
O=C(Nc1nnc(N2CCCCCC2)s1)c1cc(-c2ccc(Br)cc2)on1	i	i	i	i	nt
CCN1C(=O)C(c2ccc(O)cc2)(c2ccc(O)cc2)c2ccccc21	i	i	i	i	nt
COc1ccc(S(=O)(=O)NCCSCc2ccco2)cc1	i	nt	i	i	nt
COc1ccccc1-c1nnc2sc(-c3cc4ccccc4o3)nn12	77.3	nt	nt	i	+
CCC(=O)N(Cc1ccc(F)cc1)Cc1cc2ccc(C)c(C)c2[nH]c1=O	i	nt	i	nt	nt
CCCn1c(C)nc2c(c1=O)c1nc3ccccc3nc1n2CCC1=CCCCC1	72	i	i	i	i
COC(=O)c1c(NC(=O)Cc2cccs2)sc(C)c1C	i	i	i	i	i
COc1ccccc1C(=O)Oc1cc2c3c(c1)C(C)CC(C)(C)N3C(=O)C2=O (configuration not stated)	i	nt	i	nt	nt
SMILES	EP2 mod	Cl transport mod	PGE2 EP2 inh	S1P3 antagonist	EP2 confirm
O=C(NCCNC(=O)c1ccco1)c1ccc(Cl)cc1	i	nt	i	nt	nt
CCOc1ccccc1NC(=O)CSc1ncnc2c1oc1ccccc12	i	i	i	i	nt
Cc1nc2ccccc2c(=O)n1CCCN1CCOCC1	i	i	i	i	nt
Cc1ccc2nc(-c3ccncc3)cc(-c3ccccc3)c2c1	92	nt	i	nt	+
COC(=O)CSc1ncnc2c1sc1nc(N3CCOCC3)c3c(c12)CCCC3	i	i	i	nt	nt
CCOC(=O)COc1cc(Br)c(/C=N/Nc2ccccc2)cc1OC	68.0	i	nt	nt	i
CC(C)OC(=O)c1cc2c(ccn2-c2ccc(F)cc2)n1CC(=O)N1CCN(C(=O)c2ccco2)CC1	i	nt	i	i	nt

From PubChem BioAssay
